Assay results as given in PubChem BioAssay (NCI).
This is part of a sample that, as a whole, favours compounds with a hit. Of some 83,000 tested, about 20% had one in any assay.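 Assay: single dose, 48 h. Readout: percent growth (0 = no net growth; negative = cell death). Active: <10.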 Values without a mark were called inactive. Active and inactive are the calls of the source.

These compounds were tested on HL-60(TB) leukemia (assay: NCI-60 one-dose screen, 48 h (100 = growth as untreated, 0 = no growth, -100 = all killed)). Conditions: 10 µM unless noted.

Compound	growth
COc1ccc(-c2cnnc3c(-c4cccc(C(F)(F)F)c4)cnn23)cc1	60.2%
COc1ccc(Nc2nc(NCc3ccccc3)c3ccccc3n2)cc1	89.5%
CCCCCN1C(=O)/C(=c2\sc3n(c2=O)C2C(NN=3)N(CC)C(=O)N2CC)c2ccccc21 (stereo not given)	-56.6% (active)
CCSCC1CC(O)(c2ccccc2)CC(c2ccc(F)cc2)O1 (stereo not given)	-31.9% (active)
COC(=O)[C@H]1Cc2c([nH]c3ccccc23)[C@H](c2ccc3c(c2)OCO3)N1	98.6%
Cc1ccc(C)n1-c1ccsc1C(=O)NNC(=O)C(Cl)Cl	106%
COc1ccc(C2CC(c3cnccn3)=NN2)cc1OC (stereo not given)	46.5%
COc1ccc(Oc2[nH]n(C3=Nc4ccccc4Sc4ccccc43)c(=O)c2C#N)cc1	112%
OCC1OC(n2ccc3c(NO)ncnc32)C(O)C1O (stereo not given)	-35.1% (active)
C(=C\c1ccncc1)/c1ccncc1	105%
CO[C@H]1C[C@@H]2CC[C@@H](C)[C@@](O)(O2)C(=O)C(=O)N2CCCC[C@H]2C(=O)O[C@H]([C@H](C)C[C@@H]2CC[C@@H](O)[C@H](OC)C2)CC(=O)[C@H](C)C=C(C)[C@@H](O)[C@@H](OC)C(=O)[C@H](C)C[C@H](C)/C=C/C=C/C=C1C	83%
COc1ccc(NC(=O)c2ccc(-c3ccccc3)cc2)c(C(N)=O)c1	61.7%
Cc1ccc(C(SCC(N)C(=O)O)(c2ccccc2)c2ccc(C)cc2)cc1 (stereo not given)	-36% (active)
COc1cccc(C(=O)Cn2cc(/C=C(\C#N)S(=O)(=O)c3ccccc3)c3ccccc32)c1	102%
COc1ccc2c(c1)[nH]c(=O)c1c3cc(C)c(C)cc3cn21	-14.8% (active)
S=C(NCCNC(=S)[S][Sn]([c]1ccccc1)([c]1ccccc1)[c]1ccccc1)[S][Sn]([c]1ccccc1)([c]1ccccc1)[c]1ccccc1	-31% (active)
O=C(CCCCCCN1CC(=O)N2[C@@H](c3ccccc3Cl)c3[nH]c4ccccc4c3C[C@H]2C1=O)NO	55%
N#Cc1c(-c2ccccc2)nc(SCC(=O)Nc2nc(-c3ccc(Cl)cc3)cs2)[nH]c1=O	96.1%
Cn1c(=O)c2c(nc(NC3=NS(=O)(=O)c4ccccc43)n2Cc2ccccc2)n(C)c1=O	112%
CS(=O)(=O)Nc1cc(-c2ccc3ncnc(Nc4ccc5c(cnn5Cc5ccncc5)c4)c3c2)cnc1Cl	15.4%

Compound	growth
COc1cc2nc(SCc3cc(OC)c(OC)c(OC)c3)n(-c3ccccc3OC)c(=O)c2cc1OC	-16% (active)
CC1OC(C(=O)N2CCN(CCO)CC2)CC1COC1CCCCC1 (stereo not given)	98.3% [50 µM]
O=c1c(-c2nc3ccccc3[nH]2)cc2ccccc2n1Cc1cn(Cc2ccc(N3CCOCC3)cc2)nn1	104%
Cc1cc(NN=C(c2ccc(O)cc2)c2ccc(O)cc2)c([N+](=O)[O-])cc1[N+](=O)[O-]	66.9%
CCc1cccc(Sc2cc(C(=O)N3Cc4ccc(OCCN(C)C)cc4C3)ccc2O)c1	50.3%
COc1cccc(/C=C/C(=O)c2cc3c(N)c(C(=O)Nc4cccc5ccccc45)sc3nc2C)c1	3.98% (active)
CC(=O)n1c(-c2ccc(Cl)cc2)nc2c(c1=O)C(c1ccc(Cl)cc1)c1sc3c(Cl)cccc3c1O2 (stereo not given)	-15.4% (active)
CNc1nc2ncc(-c3c(C)noc3C)cc2n1Cc1ccccc1	8.97% (active)
[N-]=[N+]=NCc1cccc(/C(O)=C/C(=O)C(=O)O)c1	17.3%
O=c1[nH]c(-c2ccc(Cl)cc2)nc2sc3c(c12)CCCC3	90.7%
Cc1ccc(/C=C2\CN(C(=O)CCN3CCC(=NO)CC3)C/C(=C\c3ccc(C)cc3)C2=O)cc1	-11.3% (active)
COc1ccc2c(c1)c(-c1nc(-c3c[nH]c4ccncc34)cs1)cn2C	-61.5% (active)
O=C(C(=O)N1CCOCC1)c1ccc(OC2OC(CO)C(O)C(O)C2O)cc1 (stereo not given)	82.7%
O=C(N/N=C/c1ccccc1Cl)c1cccc2ccccc12	127%
O=c1oc2c(C(F)(F)F)cccc2cc1-c1csc(Nc2ccc(OCCF)cc2)n1	-1.08% (active)
FC(F)(F)c1ccc(-c2ncc(-c3ccc(C(F)(F)F)cc3)c(NCc3cc(C(F)(F)F)cc(C(F)(F)F)c3)n2)cc1	71.7%
O=C(N=Nc1c(O)[nH]c2ccccc12)Nc1ccc(Cl)cc1	38.9%
COc1ccc(C(=O)Nc2ccc3nc(N4CCCCC4)cc(C)c3c2)cc1OC	60.3%
C=C[C@]1(C)C=C2C(=O)[C@@]3(O)OC[C@@]4(CCCC(C)(C)C43O)C2(O)C(O)C1 (stereo not given in full)	-73.9% (active)
CC(=O)[C@@]1(O)CC[C@H]2[C@@H]3CC[C@@H]4CC(=O)CC[C@]4(C)[C@H]3[C@@H](O)C[C@@]21C	102%
